hcGAS lum = Primary biochemical luminescence assay for human cyclic GMP-AMP synthase inhibitors; Q8N884; recombinant h-cGAS, ATP depletion, Kinase-Glo luminescence; inhibition, % at 12.5 µM; 290,000 tested, 0.081% active; AID 1259398, 2018;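 further: 0% = vehicle reaction and 100% = reaction without DNA for no activity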
mcGAS lum = cyclic GMP-AMP synthase inhibitors, mouse, primary biochemical chemiluminescence | recombinant cGAS, Kinase-Glo ATP depletion luminescence | AID 1259399, 2018 | 160,000 tested, 0.15% active | Q8C6L5 | inhibition, % at 12.5 µM;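 further: 0% = negative control wells and 100% = reference inhibitor with no enzyme activity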
Target sequence (Q8C6L5 whole entry, looked up): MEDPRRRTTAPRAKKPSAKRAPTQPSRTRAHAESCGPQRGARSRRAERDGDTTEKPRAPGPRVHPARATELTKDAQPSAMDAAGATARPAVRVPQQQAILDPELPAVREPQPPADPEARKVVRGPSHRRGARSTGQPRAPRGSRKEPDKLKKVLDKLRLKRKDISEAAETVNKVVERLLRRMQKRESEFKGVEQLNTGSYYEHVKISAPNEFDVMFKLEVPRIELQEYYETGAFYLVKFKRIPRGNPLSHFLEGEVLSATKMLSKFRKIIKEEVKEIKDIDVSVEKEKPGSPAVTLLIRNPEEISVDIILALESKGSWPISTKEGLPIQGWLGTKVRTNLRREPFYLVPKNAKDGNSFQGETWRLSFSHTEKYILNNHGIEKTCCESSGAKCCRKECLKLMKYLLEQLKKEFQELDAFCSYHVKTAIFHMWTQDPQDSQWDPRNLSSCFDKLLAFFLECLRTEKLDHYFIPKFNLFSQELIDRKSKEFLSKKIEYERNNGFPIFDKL
NPYLR7 agonist = agonists of mosquito NPYLR7 receptor, primary screen, cell-based, Aedes aegypti, calcium fluorescence, mosquito biting behavior; HEK293T NPYLR7/Galpha15, GCaMP6s calcium fluorescence; activation, % at 10 µM; 270,000 tested, 0.15% active; AID 1259423, 2018; in the data active means activation above about 40%;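 further: 0% = vehicle and 100% = reference agonist at the receptor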
* = called active by the depositor; . = no result given; + = active, no number. A selection: hits, their analogues and other compounds. The true share with any hit is near 0.28%. Unless noted, no stated cut-off is given here; in the data, active means inhibition above about 40%; inactive means the rest.

SMILES	hcGAS lum	mcGAS lum	NPYLR7 agonist
COc1ccccc1C1c2cccn2CCCN1Cc1ccccc1[N+](=O)[O-] (stereo unspecified)	81*	-5	7
COc1ccc(CCNC(=O)c2ccccc2N2CCC(NC(=O)c3ccco3)CC2)cc1OC	-3	78*	-5
O=C1C2C3C=CC(C3)C2C(=O)N1c1ccc(C(=O)N(C2CCCCC2)C2CCCCC2)cc1 (stereo unspecified)	5	1	-10
CC(=O)CSc1sc2c(O)cc(=O)[nH]c2c1C#N	-2	73*	13
O=[N+]([O-])c1c(N2CCN(CCO)CC2)ccc2nonc12	5	.	-7
COc1ccccc1C1Oc2ccccc2C2CC(c3ccc4c(c3)OCCO4)=NN21 (stereo unspecified)	-1	.	4
c1nc(NC2CCCCCC2)c2cc[nH]c2n1	-3	.	3
O=C(O)c1cc(Br)c2ccccc2c1O	39	68*	-6
O=C1OC(/C=C\c2cccc([N+](=O)[O-])c2)=NC/1=C/c1ccccc1F	-1	-5	21
FC(F)(F)c1cccc(Nc2ncnc3sc4c(c23)CCCC4)c1	-4	-3	-6
COC(=O)n1c(=O)oc2cc(S(=O)(=O)N3CCOCC3)ccc21	-6	.	-1
CC(=O)C1=C(C)Nc2ncnn2C1c1ccco1 (stereo unspecified)	-3	.	6
C=CCNc1ccc2c3c(cccc13)C(=O)N(c1ccccc1)C2=O	-7	-5	99*
Cc1nn(C)c(C)c1NC(=O)C(C)Nc1cccc(C(=O)NC2CC2)c1 (stereo unspecified)	9	.	1
Cc1ncsc1CCN(C)CC(=O)O	0	.	.
O=C(O)CSc1ccc2c3c(cccc13)C(=O)c1ccccc1-2	76*	66*	94*
CCN1CCc2c(sc(NC(=O)c3ccccc3)c2-c2nc3ccccc3s2)C1	17	6	91*
O=c1[nH]c2c(Br)c(Br)c(Br)cc2o1	35	66*	12
Cc1nc2sccn2c(=O)c1NC(=O)CC1CCCCC1	-10	-7	7
COc1ccc(Cn2cnc3cnc(-c4cc(OC)c(OC)c(OC)c4)cc32)cc1OC	-5	-9	9
CCS(=O)(=O)NCCN1CCCC1c1cccc(N(C)C)c1 (stereo unspecified)	0	.	1
COc1ccc2nc(NC(=O)/C=C/c3ccc(Br)cc3)sc2c1	5	-6	-6
C[C@@H](NC(=O)/C(C#N)=C/c1ccc(O)c(O)c1)c1ccccc1	5	-1	5
Cc1cc(C=C2Sc3ccccc3N2C)cc(C)[n+]1N1CCN(C)CC1	9	.	47
CN(Cc1cc(C(C)(C)C)n[nH]1)c1nc(CCN)nc2ccccc12	-6	.	.
SMILES	hcGAS lum	mcGAS lum	NPYLR7 agonist
Cc1ccc2c(c1)CCCN2CC(=O)N(CCC(N)=O)c1ccccc1	3	3	100*
CC(C)c1nc(NC(=O)c2[nH]ncc2Br)n(C)n1	49*	.	85*
CCC(=O)Nc1sc2c(c1-c1nc3ccccc3s1)CCN(C(C)=O)C2	-5	.	0
N#Cc1cccc(C(=O)N2CCN(C3c4ccccc4CCc4ccccc43)CC2)c1	0	1	-5
COC(C(=O)Nc1ccnn1C1CCN(C(=O)c2sccc2C)CC1)c1ccccc1 (stereo unspecified)	-1	.	6
O=C(C1CCCN(C2CCCCC2)C1)N1CCN(C2CCOCC2)CC1 (stereo unspecified)	-5	.	15
COCCCNCc1c(-c2ccc(F)cc2)noc1N1CCOCC1	-3	.	46*
CCNC(=O)CSc1ccc2c3c(cccc13)C(=O)c1ccccc1-2	2	.	37
O=C(NCc1ccccn1)c1ccc(NC(=O)c2ccco2)cc1	-14	.	19
Cc1ccccc1/C=C1\Oc2c(ccc3c2CN(C2CCS(=O)(=O)C2)CO3)C1=O (stereo unspecified)	23	9	42
Clc1c(-c2nnco2)sc2ccccc12	1	.	-2
CSc1ccc(C2CC(c3ccc(Cl)cc3)=Nc3ncnn32)cc1 (stereo unspecified)	-11	.	92*
CCn1c(-c2cccc(C(F)(F)F)c2)csc1=Nc1ccc2[nH]c(=O)[nH]c2c1	-4	.	-3
CN1C(=C2C(=O)CC(C)(C)CC2=O)Sc2ccccc21	4	.	1
NC(=O)C1CCN(C(=O)CCN(CCc2ccccc2)C(=O)c2cnccn2)CC1	+	.	6
O=C(NCc1ccc2c(c1)CCCO2)c1cccc2ccnn12	0	-9	4
CC(C)C(=O)Nc1sc2c(c1-c1nc3ccccc3s1)CCN(C)C2	10	0	49*
O=C(CC(c1cccc([N+](=O)[O-])c1)c1c[nH]c2ccccc12)NC1CC1 (stereo unspecified)	-6	-5	41*
N#CC(=Cc1c(F)c(F)c(F)c(F)c1F)c1ccccn1	-1	-4	99*
CCn1c(O)c(C=Nc2c(C)nn(C)c2C)c(=O)n(CC)c1=S	-6	-7	-2
CC(=O)N1CCCC(Cn2cnc(-c3ccccc3)c2-c2cc(C)[nH]n2)C1 (stereo unspecified)	0	2	-5
COc1ccccc1-c1cc(C(=O)NCCCN2CCOCC2)n2nc(-c3ccc(Cl)cc3)cc2n1	-2	42*	17
Nc1nc(Cl)nc2c1ncn2[C@@H]1O[C@H](CO)[C@H](O)C1O (stereo partly specified)	-2	-3	97*
O=C1NC(=S)SC1=Cc1c(F)cccc1Cl	48*	.	-3
COc1ccc(/C=C2\Oc3c(ccc4c3CN(Cc3ccncc3)CO4)C2=O)cc1	1	-3	67*
SMILES	hcGAS lum	mcGAS lum	NPYLR7 agonist
COc1ccc(C(=O)N2CCN(C(C(=O)Nc3cc(OC)cc(OC)c3)C3CCCC3)CC2)cc1 (stereo unspecified)	-8	-6	-1
COc1cc(C=CC(=O)c2ccc(F)cc2)ccc1OC(F)F	1	.	-9
CCCN1CCc2c(sc3c2c(NC(CC)CO)nc2nnnn23)C1 (stereo unspecified)	-5	.	69*
COc1cc(OC)c(OC)cc1CO	-5	-9	4
CCCCOc1ncccc1CNC(=O)c1cc(S(C)(=O)=O)ccc1C	-1	.	4
CS(=O)(=O)CC(=O)N(Cc1ccccc1)CC1CCC1	-6	.	15
Cc1cc(O)c(CN2CCN(CCO)CC2)c2c1C(=O)/C(=C/c1ccc(F)cc1)O2	-7	-7	15
COc1cc(Br)c(OC)c(C(=O)O)c1	-6	.	7
C=CC(=O)N1CCN(c2nc3ccccc3nc2C(=O)OCC)CC1	-10	-4	12
CCC(C)N(Cc1ccc(N(CC)CC)cc1OS(=O)(=O)CC)C(=O)c1cccs1 (stereo unspecified)	-8	-4	6
Cc1cc(O)c(C=O)c(O)c1C(=O)O	56*	.	-12
Cc1cc(O)c(CN2CCN(CCO)CC2)c2c1C(=O)/C(=C/c1cccc(Br)c1)O2	-7	6	25
CCN1C(=O)/C(=C/c2ccc(N(C)C)cc2)SC1=S	-1	-3	-4

Screening results from PubChem BioAssay.
